Assay results reported in PubChem BioAssay (Tox21).
Values joined by “and” are separate entries in the source; they are usually repeats but may differ in a detail not shown here. Equal values may be shown once. Results filed as inconclusive are left out. Where a structure was tested more than once in an assay, its records may differ in their call. Active and inactive are the calls of the source. Unless noted, calls come from the whole dose curve; as a rule, active = well fitted curve in the direction sought with a large enough effect in the repeat runs; inconclusive = weak or mixed curves; inactive = no such curve, though single readings can be large; an effect the other way counts as inactive or inconclusive.

How the values were obtained:
[1] = qHTS assay to identify small molecule antagonists of the glucocorticoid receptor (GR) signaling pathway - cell viability counter screen (AID 720693); note: nearly all actives have a fitted effect of over 55% in size; note: potency is the fitted concentration of half-maximal effect
[2] = qHTS assay for identifying genotoxic compounds that show differential cytotoxicity against isogenic chicken DT40 cell lines with known DNA damage response pathways - wild type cell line (AID 743012); note: nearly all actives have a fitted effect of over 60% in size; note: potency is the fitted concentration of half-maximal effect
Method in brief: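 Luminescent ATP viability signal (CellTiter-Glo, 30 min RT) recorded after wild type DT40 cells were incubated with compounds for 40 h at 37 C/5% CO2.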

[3] = qHTS assay for identifying genotoxic compounds that show differential cytotoxicity against isogenic chicken DT40 cell lines with known DNA damage response pathways - Rev3 mutant cell line (AID 743014); note: nearly all actives have a fitted effect of over 55% in size; note: potency is the fitted concentration of half-maximal effect
[4] = qHTS assay for identifying genotoxic compounds that show differential cytotoxicity against isogenic chicken DT40 cell lines with known DNA damage response pathways - Rad54/Ku70 mutant cell line (AID 743015); note: nearly all actives have a fitted effect of over 60% in size; note: potency is the fitted concentration of half-maximal effect
[5] = qHTS assay to identify small molecule antagonists of the androgen receptor (AR) signaling pathway - cell viability counter screen (AID 743033; note: nearly all actives have a fitted effect of over 45% in size; note: potency is the fitted concentration of half-maximal effect)
[6] = molecular target: Androgen receptor (Homo sapiens) (UniProt P10275); experiment: qHTS assay to identify small molecule agonists of the androgen receptor (AR) signaling pathway (AID 743036; active = well fitted activation curve with a large enough effect in the signal ratio in the repeat runs, with a control signal flat, not every such curve was filed as active; the % refers to the signal ratio)
Chain of Androgen receptor (Homo sapiens) (P10275 whole entry, looked up): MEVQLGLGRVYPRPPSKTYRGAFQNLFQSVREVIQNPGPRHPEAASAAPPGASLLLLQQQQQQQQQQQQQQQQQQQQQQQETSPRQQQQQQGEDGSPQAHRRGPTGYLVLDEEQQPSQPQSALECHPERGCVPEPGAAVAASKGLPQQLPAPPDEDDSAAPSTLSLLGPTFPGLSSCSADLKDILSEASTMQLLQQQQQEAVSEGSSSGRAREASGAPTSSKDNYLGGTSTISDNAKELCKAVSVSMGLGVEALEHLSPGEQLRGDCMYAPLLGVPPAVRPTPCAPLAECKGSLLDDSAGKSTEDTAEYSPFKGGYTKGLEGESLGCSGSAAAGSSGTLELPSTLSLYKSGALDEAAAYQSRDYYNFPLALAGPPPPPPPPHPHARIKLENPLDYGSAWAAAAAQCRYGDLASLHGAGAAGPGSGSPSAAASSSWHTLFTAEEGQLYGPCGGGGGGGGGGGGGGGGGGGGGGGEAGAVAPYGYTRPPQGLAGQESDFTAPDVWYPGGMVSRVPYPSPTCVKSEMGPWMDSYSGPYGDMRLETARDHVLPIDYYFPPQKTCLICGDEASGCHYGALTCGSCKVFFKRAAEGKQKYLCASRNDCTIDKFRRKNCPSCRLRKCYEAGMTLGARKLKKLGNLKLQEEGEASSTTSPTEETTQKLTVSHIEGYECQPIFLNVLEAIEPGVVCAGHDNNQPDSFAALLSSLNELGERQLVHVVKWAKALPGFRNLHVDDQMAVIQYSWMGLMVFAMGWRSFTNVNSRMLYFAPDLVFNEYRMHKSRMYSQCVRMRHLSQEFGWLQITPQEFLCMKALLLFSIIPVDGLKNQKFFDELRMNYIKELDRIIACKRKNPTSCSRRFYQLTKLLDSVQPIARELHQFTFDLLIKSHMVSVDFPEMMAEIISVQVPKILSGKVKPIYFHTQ
Method in brief: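 HEK293 cells stably carrying a UAS-driven beta-lactamase reporter (GeneBLAzer AR-UAS-bla-GripTite) were plated at 2,000 cells/well, rested 4 h at 37C, then exposed to compounds in DMSO for 16 h. LiveBLAzer B/G FRET substrate was added for 2 h at room temperature; fluorescence read.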

[7] = molecular target: Androgen receptor (Homo sapiens) (UniProt P10275); experiment: qHTS assay to identify small molecule agonists of the androgen receptor (AR) signaling pathway using the MDA cell line (AID 743040; note: nearly all actives have a fitted effect of over 20% in size)
Method in brief: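 Luciferase agonist assay: 16 h compound exposure at 37C without CO2 in MDA-kb2 AR-luc cells, whose MMTV promoter responds to both AR and GR. Luminescence measured after 30 min room-temperature incubation with ONE-Glo.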

[8] = qHTS assay to identify small molecule antagonists of the androgen receptor (AR) signaling pathway using the MDA cell line - cell viability counter screen (AID 743041; note: nearly all actives have a fitted effect of over 45% in size; note: potency is the fitted concentration of half-maximal effect)
Method in brief: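 Viability read by CellTiter-Fluor fluorescence in the same wells as the antagonist screen, added after 15.5 h of a 16 h, 37C exposure. Human breast carcinoma MDA-kb2 AR-luc cells, compounds co-dosed with agonist R1881.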

[9] = molecular target: Androgen receptor (Homo sapiens) (UniProt P10275); experiment: qHTS assay to identify small molecule antagonists of the androgen receptor (AR) signaling pathway using the MDA cell line (AID 743042; note: nearly all actives have a fitted effect of over 55% in size; note: potency is the fitted concentration of half-maximal effect)
Method in brief: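 Antagonist mode: compounds plus R1881 agonist added to MDA-kb2 AR-luc cells, incubated 16 h at 37C. Luciferase reporter luminescence quantified, with multiplexed CellTiter-Fluor readout for cell viability.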

[10] = molecular target: Androgen receptor (Homo sapiens) (UniProt P10275); experiment: qHTS assay to identify small molecule antagonists of the androgen receptor (AR) signaling pathway (AID 743035; active = well fitted inhibition curve with a large enough effect in the signal ratio in the repeat runs, not every such curve was filed as active; the % refers to the signal ratio; note: potency is the fitted concentration of half-maximal effect)
Method in brief: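 Quantitative HTS of the Tox21 10K library used HEK293 AR-UAS-bla cells stimulated with R1881 alongside compound for 16 h at 37C, followed by beta-lactamase FRET detection (LiveBLAzer B/G, 2 h, RT).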

Measured: Potency

Clc1ccc2cc3ccccc3cc2c1
not listed: [10]
inactive: all other assays above

O=C(NO)C1(NS(=O)(=O)c2ccc(Oc3ccc(F)cc3)cc2)CCOCC1
inactive: [1]
active: [2] 54.5 µM | [3] 30.6 µM

CC(C)(C)C(=O)OCOC(=O)C1N2C(=O)CC2S(=O)(=O)C1(C)C (stereo unspecified)
inactive: [6]
active: [10] 6.74 µM

COc1c(C)c2c(c(O)c1C/C=C(\C)CCC(=O)O)C(=O)OC2
inactive: [1] | [8]
active: [2] 0.16 µM | [3] 0.16 µM | [4] 0.202 µM

Cc1onc(-c2ccccc2Cl)c1C(=O)N[C@@H]1C(=O)N2[C@@H]1SC(C)(C)[C@@H]2C(=O)O
inactive: [1] | [2] | [3] | [4] | [8]

CSc1ccc(C(=O)c2[nH]c(=O)[nH]c2C)cc1
inactive: [1] | [2] | [3] | [4] | [8]

Cc1cc(N)c(S(=O)(=O)O)cc1Cl
inactive: [1] | [2] | [3] | [4] | [8]

O=CC=C(c1ccccc1)c1ccccc1
active: [2] 38.9 µM | [3] 27.5 µM | [5] 22.1 µM
inactive: [1]

O=C1C=CC(=O)N1
inactive: [7]
active: [1] 31.7 µM | [2] 6.28 µM | [3] 2.5 µM | [5] 22.5 µM | [8] 55.9 µM | [9] 31.4 µM

C[n+]1cc2c3c(ccc2c2ccc4cc5c(cc4c21)OCO5)OCO3
active: [1] 6.74 µM | [2] 1.5 µM | [3] 2.11 µM | [4] 1.5 µM | [8] 26.6 µM | [9] 18.8 µM
inactive: [7]

Cc1[nH]cnc1C[C@H]1CCc2c(C)c3ccccc3n2C1=O
active: [2] 13.3 µM and 26.6 µM | [3] 29.8 µM and 21.2 µM | [4] 23.7 µM
inactive: [1] | [8]

c1ccc(CSCc2ccccc2)cc1
inactive: [1] | [2] | [3] | [5] | [8]

CCCC(c1cc(C(C)(C)C)c(O)cc1C)c1cc(C(C)(C)C)c(O)cc1C
active: [1] 11.1 µM | [2] 12.3 µM | [3] 12.3 µM | [4] 12.3 µM | [8] 27.6 µM

Nc1ccc(N)c2ccccc12
inactive: [6] | [7]
active: [1] 21.8 µM | [2] 15.3 µM | [3] 5.44 µM | [5] 12.3 µM | [8] 43.2 µM | [9] 17.2 µM

CC(=O)N1CCN(c2ccc(OC[C@H]3CO[C@](Cn4ccnc4)(c4ccc(Cl)cc4Cl)O3)cc2)CC1
inactive: [1]
active: [2] 10.6 µM and 3.86 µM | [3] 23.7 µM and 4.33 µM
inactive and 19.5 µM (active): [5]

CCN(CC)CCCC(C)Nc1c2ccc(Cl)cc2nc2ccc(OC)cc12 (stereo unspecified)
inactive: [1] | [5]
active: [2] 5.31 µM | [3] 5.96 µM

Oc1ccc(Cl)cc1Sc1cc(Cl)ccc1O
active: [1] 16.9 µM and 19.5 µM | [2] 10.6 µM and 30.6 µM | [3] 11.9 µM and 19.3 µM | [5] 21.3 µM and 13.8 µM | [8] 29.8 µM and 61 µM

COc1cc(-c2nc(NC(=O)c3cc4cc(C)cc(C)c4n3CC(=O)O)sc2CCC2CCCCC2)c(OC)cc1Cl
inactive: [7]
active: [1] 14.2 µM | [2] 35.3 µM | [3] 22.3 µM | [4] 22.3 µM | [10] 5.65 µM

Fc1ccc(C(c2ccc(F)cc2)N2CCN(C/C=C/c3ccccc3)CC2)cc1
active: [2] 10.6 µM | [3] 13.3 µM | [4] 11.9 µM
inactive: [1] | [8]

Cc1onc(-c2c(Cl)cccc2Cl)c1C(=O)N[C@@H]1C(=O)N2[C@@H]1SC(C)(C)[C@@H]2C(=O)O
not listed: [4] | [6] | [10]
inactive: all other assays above

CC/C(=C(\c1ccc(O)cc1)c1ccc(OCCN(C)C)cc1)c1ccccc1
active: [1] 24.6 µM | [2] 2.74 µM | [3] 0.434 µM | [5] 15.5 µM
inactive: [7] | [8]

Cc1nc(-c2ccc3c(c2)CCN(CCC2CCC(NC(=O)/C=C/c4ccc(F)cc4)CC2)CC3)no1 (stereo unspecified)
active: [2] 0.386 µM | [3] 0.687 µM | [4] 0.546 µM
inactive: [1] | [7] | [8] | [9]

O=C(OCC1CO1)C1CCCCC1C(=O)OCC1CO1 (stereo unspecified)
active: [2] 8.64 µM | [3] 0.77 µM | [4] 9.7 µM
inactive: [1] | [7] | [8] | [9]

C[C@]12CCC(=O)C=C1CC[C@@H]1[C@@H]2[C@@H](O)C[C@@]2(C)[C@H]1CC[C@]2(O)C(=O)COC(=O)CCC(=O)O
inactive: [1] | [8]
active: [2] 26.6 µM | [3] 18.8 µM | [4] 26.6 µM
